# In ChEMBL document CHEMBL3988442, “University of Dundee, Small-Polar-MMV Screening Library” (2021):
# Among all 48,000 compounds or so, about 13,000 (27%) showed an effect of 50% or more. The list shows a part of the results.
# Test system: Wolbachia pipientis
# Assay: Anti-Wolbachia Cell-Based Screen
# Type: functional
# Parameters: scale not given: in the data most compounds retested in dose-response had high values
# Details: 5 µM
row,SMILES,Percent Effect [%]
1,CC(NCc1cn(CCC(N)=O)c2ccccc12)c1nncn1C (configuration not stated),-5.557
2,COCCN1CCC2(CCC(=O)N2Cc2csc(C)n2)CC1.O=C(O)C(F)(F)F.O=C(O)C(F)(F)F,99.3
3,Cc1cc(C(=O)N2CCCC(c3nccn3Cc3ccncc3)C2)no1 (configuration not stated),10.63
4,CCNc1cc2c(nn1)CCN(C(=O)c1cccc3c1OCCO3)C2,1.992
5,Cc1cnc(C)c(N2C[C@H]3OC(=O)N(C4CCCC4)[C@H]3C2)n1,94.65
6,CCCn1nc2c(cc1=O)CN(CCS(C)(=O)=O)CC2,0.2637
7,CCOCc1ncn2c1CN(C(=O)Nc1ccccc1)CC2,106.5
8,Cc1ccc(C)c(OC2CCN(C(=O)NCC(=O)N3CCCC3)CC2)c1,99.13
9,CSc1ncc(CNCC2(N3CCCCC3)Cc3ccccc3C2)cn1,-2.025
10,O=C(c1cnccn1)N1C[C@@H](c2ccccc2)[C@@]2(CCNC2=O)C1,-14.79
11,O=C1CCCCN1CCc1nc(-c2cccnn2)no1,94.65
12,CNC(=O)C1Cn2ccnc2C2(CCN(CCF)CC2)O1 (configuration not stated),3.54
13,COC(=O)CCN(C)C(=O)c1ccc(-c2cscn2)cc1,-8.458
14,COc1ccc(C(=O)NCCCNc2ncccn2)c(OC)c1,-2.256
15,CC(C)CC1COCCN1C(=O)Cc1cccs1 (configuration not stated),-4.501
16,COc1ccnc(N2CCCN(C(=O)CCc3cnn(C)c3)CC2)n1,-25.81
17,CC(=O)NCC1CCN(C(=O)NCCc2ccc3c(c2)OCO3)CC1,-2.588
18,O=C(Nc1cccc(OC(F)F)c1)C1CN(S(=O)(=O)C2CC2)C1,10.08
19,Cn1nc(C(=O)N2CCOCC2)c2c1CN(CC1CCC1)C2,98
20,O=c1c2c(ncn1CCO)nc1n2CCC1,3.555
21,CNC(=O)NC(=O)CN1CCC(c2c[nH]c3ccc(OC)cc23)CC1,-6.098
22,COc1ccc(C(C)Nc2ncc(C(N)=O)cc2Cl)c(OC)c1 (configuration not stated),7.521
23,O=C(CSC1=NS(=O)(=O)c2cc(F)ccc2N1)Nc1ccc(Cl)cc1,115.7
24,CC(=O)N(c1ccc(C)cc1)c1nc(CN2CCCC(C)C2)cs1 (configuration not stated),4.19
25,CC(CNC(=O)c1cccc(C#N)c1)N1CCc2ccccc21 (configuration not stated),-2.298
26,Cn1c2ccc(F)cc2c2ncn(CCN3CCOCC3)c(=O)c21,129.5

row,SMILES,Percent Effect [%]
1,COc1cccc(CCNC(=O)NC(C)C)c1O,-0.2442
2,Cc1cc(C(=O)Nc2ccc(CN3CCOCC3)cn2)n(C)n1,-8.587
3,CCc1ncnc2c1CCN(S(=O)(=O)c1ccccc1)CC2,113.2
4,CN(CC(=O)N1CCN(c2ncccn2)CC1)c1ccc(Cl)cn1,-31.13
5,CC(=O)Nc1ncc(S(=O)(=O)Nc2ccc(F)cc2)s1,1.75
6,CCS(=O)(=O)N1CC(=O)N(Cc2ccccc2OC)CC(O)C1 (configuration not stated),89.74
7,O=C(O)[C@@H]1CN(Cc2c[nH]c(CC3CCCC3)n2)C[C@H]1c1ccncc1,-4.479
8,COc1cccc(CNC(=O)c2cccnc2N)c1,120.4
9,CCCN1CC2(CCN(c3ccc(C(C)=O)cn3)CC2)CC1C(=O)O (configuration not stated),10.16
10,Cc1cnn(CC2CCCN2C(=O)c2cc3ccccc3[nH]c2=O)c1 (configuration not stated),-0.3129
11,O=S(=O)(c1cccnc1)N1CCN(CC(O)c2ccccc2)CC1 (configuration not stated),2.359
12,Fc1ccc(OC2CCN(Cc3nnc(-c4ccco4)o3)CC2)cc1,0.5253
13,O=C1CC(c2ccccc2)C2(CCN(C(=O)c3cnccn3)CC2)N1 (configuration not stated),-7.237
14,Cc1cc(C)n(CC2CCCCN2CC(=O)Nc2c(C)n[nH]c2C)n1 (configuration not stated),1.6
15,CNc1nc(C(=O)N2CCCC(c3nccn3CC3CCC3)C2)cs1 (configuration not stated),4.458
16,C=C(C)CN(CC)C(=O)c1cc(F)ccc1N1CCN(C)CC1,106.7
17,Cc1ccoc1C(=O)N1CC[C@H]2O[C@@H](C)C[C@H]2C1,-21.6
18,C[C@@H]1CN(c2ccc(Cl)cn2)CC[C@@]1(O)C1CCOCC1,111.4
19,CCn1ncnc1CN1CCC(CNC(=O)c2cccnc2O)C1 (configuration not stated),102.6
20,CC(C)n1cnc(-c2nc(C(=O)NC3CC3)c3ccccn23)c1,100.7
21,CCc1cnc(C)nc1NC(CC)c1ncnn1CC (configuration not stated),9.184
22,O=C(O)c1cc(-c2cn[nH]c2)cc(S(=O)(=O)N2CCSCC2)c1,-7.646
23,COCCn1cc2c(n1)C(CNS(C)(=O)=O)OCC2 (configuration not stated),95.37
24,CN(CC1(O)CCCN(Cc2cccc(F)c2F)C1=O)C1CCCCC1 (configuration not stated),6.301
25,CC(NC(N)=O)C(=O)NCc1ccc(Br)c(F)c1 (configuration not stated),-7.533
26,N#Cc1cccc(CS(=O)(=O)NCCC(O)c2ccccc2)c1 (configuration not stated),7.655
